# Source: PubChem BioAssay AID1159580 (chemical genetic matrix, 2015)
# About 2,000 (36%) of roughly 5,500 compounds were called active. Roughly 18% stayed inconclusive and do not appear here. The list shows a part of the results. Unmarked numbers belong to inactive results. No stated cut-off is given here; in the data, active means normalized growth mostly below about 0.91 (no sharp cut-off); inconclusive means no clear call, values can overlap the other calls; inactive means mostly above about 0.92.
# Experiment: chemical genetic growth profiling, strain panel (AID 1159580);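 further: tested at 20 µM; growth read once vehicle control cultures reached saturation at 30 °C; 1 = growth at the plate median or of vehicle wells; lower values mean less growth of the strain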
# Settings: growth OD
compound,measurement,setting,value
CCOC(=O)CCCCCCCCCCCCC1C=CCC1 (centres undefined),normalized growth,"S. cerevisiae deletion strains, locus YJR066W, strain TOR1, hits give low values",0.902
same,normalized growth,"S. cerevisiae deletion strains, locus YJR075W, strain HOC1, hits give low values",0.062 (active)
same,normalized growth,"S. cerevisiae deletion strains, locus YKL009W, strain mrt4, hits give low values",0.729 (active)
same,normalized growth,"S. cerevisiae deletion strains, locus YKL068W, hits give low values",0.984
same,normalized growth,"S. cerevisiae deletion strains, locus YKL085W, strain MDH1 (second series), hits give low values",0.627 (active)
same,normalized growth,"S. cerevisiae deletion strains, locus YKL085W, strain MDH1, hits give low values",0.627 (active)
same,normalized growth,"S. cerevisiae deletion strains, locus YKL160W, strain elf1, hits give low values",1
same,normalized growth,"S. cerevisiae deletion strains, locus YKR001C, strain vps1, hits give low values",0.0645 (active)
same,normalized growth,"S. cerevisiae deletion strains, locus YKR026C, strain gcn3, hits give low values",0.975
same,normalized growth,"S. cerevisiae deletion strains, locus YKR091W, strain srl3, hits give low values",0.983
same,normalized growth,"S. cerevisiae deletion strains, locus YLL001W, strain dnm1, hits give low values",1
same,normalized growth,"S. cerevisiae deletion strains, locus YLL026W, hits give low values",0.961
same,normalized growth,"S. cerevisiae deletion strains, locus YLL041C, strain sdh2, hits give low values",0.992
same,normalized growth,"S. cerevisiae deletion strains, locus YLR027C, strain aat2, hits give low values",0.973
same,normalized growth,"S. cerevisiae deletion strains, locus YLR039C, strain RIC1, hits give low values",0.0918 (active)
same,normalized growth,"S. cerevisiae deletion strains, locus YLR058C, strain SHM2, hits give low values",0.0501 (active)
same,normalized growth,"S. cerevisiae deletion strains, locus YLR102C, strain apc9, hits give low values",0.0639 (active)
same,normalized growth,"S. cerevisiae deletion strains, locus YLR113W, strain HOG1, hits give low values",1.01
same,normalized growth,"S. cerevisiae deletion strains, locus YLR221C, strain rsa3, hits give low values",0.938
same,normalized growth,"S. cerevisiae deletion strains, locus YLR258W, strain gsy2, hits give low values",0.946
same,normalized growth,"S. cerevisiae deletion strains, locus YLR262C, strain YPT6 (second series), hits give low values",0.942
same,normalized growth,"S. cerevisiae deletion strains, locus YLR262C, strain YPT6, hits give low values",0.102 (active)
same,normalized growth,"S. cerevisiae deletion strains, locus YLR268W, strain sec22, hits give low values",0.0626 (active)
same,normalized growth,"S. cerevisiae deletion strains, locus YLR320W, strain mms22, hits give low values",0.808 (active)
same,normalized growth,"S. cerevisiae deletion strains, locus YLR330W, strain CHS5, hits give low values",0.0514 (active)
same,normalized growth,"S. cerevisiae deletion strains, locus YLR342W, strain FKS1 (second series), hits give low values",0.0786 (active)
same,normalized growth,"S. cerevisiae deletion strains, locus YLR342W, strain FKS1, hits give low values",0.954
same,normalized growth,"S. cerevisiae deletion strains, locus YLR357W, strain rsc2, hits give low values",1
same,normalized growth,"S. cerevisiae deletion strains, locus YLR370C, strain arc18, hits give low values",0.994
same,normalized growth,"S. cerevisiae deletion strains, locus YLR371W, strain rom2, hits give low values",0.0661 (active)
same,normalized growth,"S. cerevisiae deletion strains, locus YLR384C, strain iki3, hits give low values",0.965
same,normalized growth,"S. cerevisiae deletion strains, locus YLR418C, strain cdc73, hits give low values",0.0873 (active)
same,normalized growth,"S. cerevisiae deletion strains, locus YML016C, strain PPZ1, hits give low values",0.0464 (active)
same,normalized growth,"S. cerevisiae deletion strains, locus YML032C, strain rad52, hits give low values",0.0734 (active)
same,normalized growth,"S. cerevisiae deletion strains, locus YML120C, strain ndi1, hits give low values",0.994
same,normalized growth,"S. cerevisiae deletion strains, locus YML124C, strain tub3, hits give low values",0.063 (active)
same,normalized growth,"S. cerevisiae deletion strains, locus YMR058W, strain fet3, hits give low values",0.991
same,normalized growth,"S. cerevisiae deletion strains, locus YMR078C, strain ctf18, hits give low values",0.0817 (active)
same,normalized growth,"S. cerevisiae deletion strains, locus YMR125W, strain sto1, hits give low values",0.951
same,normalized growth,"S. cerevisiae deletion strains, locus YMR129W, hits give low values",0.993
same,normalized growth,"S. cerevisiae deletion strains, locus YMR205C, strain PFK2, hits give low values",0.864 (active)
same,normalized growth,"S. cerevisiae deletion strains, locus YMR223W, strain ubp8, hits give low values",0.0615 (active)
same,normalized growth,"S. cerevisiae deletion strains, locus YMR231W, strain pep5, hits give low values",0.971
same,normalized growth,"S. cerevisiae deletion strains, locus YMR307W, strain GAS1, hits give low values",0.12 (active)
same,normalized growth,"S. cerevisiae deletion strains, locus YNL067W, strain RPL9B, hits give low values",0.0497 (active)
same,normalized growth,"S. cerevisiae deletion strains, locus YNL071W, strain lat1, hits give low values",0.808 (active)
same,normalized growth,"S. cerevisiae deletion strains, locus YNL128W, strain TEP1, hits give low values",0.0632 (active)
same,normalized growth,"S. cerevisiae deletion strains, locus YNL153C, strain GIM3, hits give low values",0.0549 (active)
same,normalized growth,"S. cerevisiae deletion strains, locus YNL183C, strain NPR1, hits give low values",0.893
same,normalized growth,"S. cerevisiae deletion strains, locus YNL209W, strain ssb2, hits give low values",0.982
same,normalized growth,"S. cerevisiae deletion strains, locus YNL233W, strain BNI4, hits give low values",0.0592 (active)
same,normalized growth,"S. cerevisiae deletion strains, locus YNL248C, strain rpa49, hits give low values",1.01
same,normalized growth,"S. cerevisiae deletion strains, locus YNL250W, strain rad50, hits give low values",0.848 (active)
same,normalized growth,"S. cerevisiae deletion strains, locus YNL271C, strain bni1, hits give low values",0.146 (active)
same,normalized growth,"S. cerevisiae deletion strains, locus YNL298W, strain CLA4, hits give low values",0.0648 (active)
same,normalized growth,"S. cerevisiae deletion strains, locus YNL307C, strain MCK1, hits give low values",0.0657 (active)
same,normalized growth,"S. cerevisiae deletion strains, locus YNL322C, strain KRE1 (second series), hits give low values",0.998
same,normalized growth,"S. cerevisiae deletion strains, locus YNL322C, strain KRE1, hits give low values",0.047 (active)
same,normalized growth,"S. cerevisiae deletion strains, locus YNR049C, strain mso1, hits give low values",0.987
same,normalized growth,"S. cerevisiae deletion strains, locus YNR052C, strain pop2, hits give low values",0.0632 (active)
same,normalized growth,"S. cerevisiae deletion strains, locus YOL006C, strain TOP1, hits give low values",0.119 (active)
same,normalized growth,"S. cerevisiae deletion strains, locus YOL012C, strain htz1",0.179 (active)
same,normalized growth,"S. cerevisiae deletion strains, locus YOL147C, strain pex11, hits give low values",0.0616 (active)
same,normalized growth,"S. cerevisiae deletion strains, locus YOR001W, strain rrp6, hits give low values",1
same,normalized growth,"S. cerevisiae deletion strains, locus YOR061W, strain CKA2, hits give low values",0.0461 (active)
same,normalized growth,"S. cerevisiae deletion strains, locus YOR069W, strain VPS5, hits give low values",0.0484 (active)
same,normalized growth,"S. cerevisiae deletion strains, locus YOR070C, strain gyp1, hits give low values",0.962
same,normalized growth,"S. cerevisiae deletion strains, locus YOR080W, strain dia2, hits give low values",0.99
same,normalized growth,"S. cerevisiae deletion strains, locus YOR083W, strain WHI5, hits give low values",1
same,normalized growth,"S. cerevisiae deletion strains, locus YOR106W, strain vam3, hits give low values",0.976
same,normalized growth,"S. cerevisiae deletion strains, locus YOR136W, strain idh2, hits give low values",0.0725 (active)
same,normalized growth,"S. cerevisiae deletion strains, locus YOR144C, strain elg1, hits give low values",0.0688 (active)
same,normalized growth,"S. cerevisiae deletion strains, locus YOR184W, strain ser1, hits give low values",0.0609 (active)
same,normalized growth,"S. cerevisiae deletion strains, locus YOR231W, strain MKK1, hits give low values",0.984
same,normalized growth,"S. cerevisiae deletion strains, locus YOR265W, strain rbl2, hits give low values",0.982
same,normalized growth,"S. cerevisiae deletion strains, locus YOR270C, strain vph1, hits give low values",1.01
same,normalized growth,"S. cerevisiae deletion strains, locus YOR290C, strain snf2, hits give low values",0.962
same,normalized growth,"S. cerevisiae deletion strains, locus YOR316C, strain cot1, hits give low values",0.0601 (active)
same,normalized growth,"S. cerevisiae deletion strains, locus YPL051W, strain arl3, hits give low values",0.989
same,normalized growth,"S. cerevisiae deletion strains, locus YPL078C, strain atp4, hits give low values",0.979
same,normalized growth,"S. cerevisiae deletion strains, locus YPL106C, strain sse1, hits give low values",1.12
same,normalized growth,"S. cerevisiae deletion strains, locus YPL240C, strain hsp82, hits give low values",0.988
same,normalized growth,"S. cerevisiae deletion strains, locus YPL256C, strain CLN2, hits give low values",1.03
same,normalized growth,"S. cerevisiae deletion strains, locus YPR119W, strain clb2, hits give low values",0.0692 (active)
same,normalized growth,"S. cerevisiae deletion strains, locus YPR141C, strain kar3, hits give low values",0.99
same,normalized growth,"S. cerevisiae deletion strains, locus YPR163C, strain tif3, hits give low values",0.0692 (active)
same,normalized growth,"S. cerevisiae deletion strains, locus YPR167C, strain met16, hits give low values",0.0627 (active)
same,normalized growth,"S. cerevisiae deletion strains, strain wtn01, hits give low values",0.0688 (active)
same,normalized growth,"S. cerevisiae strains, strain wild type, hits give low values",0.0499 (active)
